Data: PubChem BioAssay (Tox21)
Results filed as inconclusive are left out. Activity calls are given as the source filed them. Unless noted, the call rests on the fitted dose curve; in most records, active means well fitted curve in the direction sought with a large enough effect in the repeat runs; inconclusive means weak or mixed curves; inactive means no such curve, though single readings can be large; an effect the other way counts as inactive or inconclusive.

What was measured:
[1] = A CellTox Green Cytotoxicity Assay to monitor cytotoxicity in HEK293 cells - 32 hour (AID 1224881); further: nearly all actives have a fitted effect of over 40% in size; further: potency means the concentration at half of the fitted maximal effect
Summary of the method: (§1)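 Fluorescence intensity, read at 0, 8, 16, 24, 32 and 40 h of compound treatment, reflected dye binding to DNA of dead HEK293 cells; compounds (23 nL, DMSO) were added 5 h after plating cells with reagent.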

[2] = A CellTox Green Cytotoxicity Assay to monitor cytotoxicity in HepG2 cells - 0 hour (AID 1224882); further: nearly all actives have a fitted effect of over 35% in size
Summary of the method: (§2)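 Using 1536-well format, dye-containing HepG2 suspension was seeded, allowed 5 h at 37 C/5% CO2, dosed by pintool with compounds, positive and negative controls, and imaged for fluorescence across 40 h.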

[3] = A CellTox Green Cytotoxicity Assay to monitor cytotoxicity in HepG2 cells - 32 hour (AID 1224883); further: nearly all actives have a fitted effect of over 50% in size; further: potency means the concentration at half of the fitted maximal effect
Summary of the method: as §2

[4] = qHTS RealTime-Glo MT Cell Viability Assay in HepG2 cells - 16 hour (AID 1224885); further: nearly all actives have a fitted effect of over 50% in size; further: potency means the concentration at half of the fitted maximal effect
Summary of the method: (§3)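 Tox21 10K library screened in qHTS format on HepG2 cells carrying RealTime-Glo reagents. Compounds were added after a 5 h preincubation, and the luminescent signal from continuous culture was measured repeatedly during 40 h treatment.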

[5] = qHTS RealTime-Glo MT Cell Viability Assay in HEK293 cells - 24 hour (AID 1224886); further: nearly all actives have a fitted effect of over 50% in size; further: potency means the concentration at half of the fitted maximal effect
Summary of the method: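 Luminescence generated by NanoLuc from substrate produced by living HEK293 cells served as the viability signal. Each value reflects the reading at its stated time point during continuous 40 h compound exposure at 37 C.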

[6] = qHTS RealTime-Glo MT Cell Viability Assay in HEK293 cells - 8 hour (AID 1224887); further: nearly all actives have a fitted effect of over 50% in size; further: potency means the concentration at half of the fitted maximal effect
Summary of the method: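 Viable HEK293 cells reduce a cell-permeant prosubstrate; the product diffuses out and is consumed by NanoLuc in the medium to give light. Compounds went in after a 5 h incubation and plates were read over the treatment course.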

[7] = qHTS RealTime-Glo MT Cell Viability Assay in HepG2 cells - 0 hour (AID 1224889); further: nearly all actives have a fitted effect of over 50% in size
Summary of the method: as §3

[8] = A CellTox Green Cytotoxicity Assay to monitor cytotoxicity in HepG2 cells - 8 hour (AID 1224890); further: nearly all actives have a fitted effect of over 45% in size; further: potency means the concentration at half of the fitted maximal effect
Summary of the method: as §2

[9] = qHTS assay to identify small molecule antagonists of the estrogen receptor alpha (ER-alpha) signaling pathway using the BG1 cell line in the presence of 0.1 nM 17-beta-estradiol - cell viability counter screen (AID 1259241); further: nearly all actives have a fitted effect of over 40% in size; further: potency means the concentration at half of the fitted maximal effect
Summary of the method: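 Measures cytotoxicity alongside the ER-alpha antagonist readout: VM7Luc4E2 cells, charcoal-stripped serum, 0.1 nM 17beta-estradiol final, 22 hr compound incubation at 37C, CellTiter-Fluor fluorescence.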

[10] = qHTS assay to identify small molecule HDAC inhibitors - cell viability counter screen (AID 1259365); further: nearly all actives have a fitted effect of over 50% in size; further: potency means the concentration at half of the fitted maximal effect
Summary of the method: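 Following a 2hr exposure of overnight-plated wild-type HCT-116 cells to DMSO-delivered compounds, CellTiter-Glo was added and luminescence recorded after 30min at room temperature.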

[11] = qHTS assay to identify small molecule agonists of the sonic hedgehog signaling (Shh) pathway - cell viability counter screen (AID 1259366); further: nearly all actives have a fitted effect of over 50% in size; further: potency means the concentration at half of the fitted maximal effect
Summary of the method: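 After a 4hr attachment at 37C, NIH/3T3 cells bearing an integrated Gli1-driven luciferase reporter were dosed with compounds. Treatment lasted 24hr, with the final hour including CellTiter-Fluor for a fluorescence viability measurement.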

[12] = qHTS assay to identify small molecule antagonists of the sonic hedgehog signaling (Shh) pathway - cell viability counter screen (AID 1259367); further: nearly all actives have a fitted effect of over 55% in size; further: potency means the concentration at half of the fitted maximal effect
Summary of the method: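 After a 4 hr settling period, 3T3 Gli1-Luc cells were treated with DMSO-dissolved chemicals and conditioned medium, kept 24 hr at 37C in 5% CO2, and assayed for viability by CellTiter-Fluor fluorescence following 1 hr reagent incubation.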

[13] = qHTS assay to identify small molecule antagonists of the androgen receptor (AR) signaling pathway using the MDA cell line in the presence of 0.5 nM R1881 - cell viability counter screen (AID 1259242); further: nearly all actives have a fitted effect of over 45% in size
Summary of the method: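 Viability of MDA-kb2 cells was multiplexed with the luciferase AR readout; after 16 hr with compounds and R1881 at 0.5 nM final, CellTiter-Fluor fluorescence was recorded.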

[14] = qHTS assay to identify small molecule HDAC inhibitors (AID 1259364);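 further: wild-type HCT-116 cells with endogenous class I/II HDAC activity; top concentration of the series differs between compounds; nearly all actives have a fitted effect of over 45% in size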
Summary of the method: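 Read-out: luminescence of HDAC-Glo I/II reagent, 30 min RT, reflecting class I/II deacetylase activity in whole HCT-116 cells pre-exposed 2 h to DMSO-dissolved compounds.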

[15] = qHTS assay to identify small molecule agonists of the sonic hedgehog signaling (Shh) pathway (AID 1259368; calls by dose curve;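 further: NIH/3T3-derived 3T3Gli1-Luc cells carrying a stable Gli1-driven firefly luciferase reporter; series mostly up to about 92 µM; nearly all actives have a fitted effect of over 15% in size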)
Summary of the method: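 A Gli1 transcriptional response element controlled firefly luciferase in 3T3Gli1-Luc cells. Compounds and a positive control were added 4 hr after plating, and cells were incubated a further 24 hr at 37 C before luminescence detection.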

[16] = A CellTox Green Cytotoxicity Assay to monitor cytotoxicity in HEK293 cells - 16 hour (AID 1224888); further: nearly all actives have a fitted effect of over 35% in size; further: potency means the concentration at half of the fitted maximal effect
Summary of the method: as §1

[17] = qHTS assay to identify small molecule phospholipidosis (PLD) inducers (AID 1259344; active means well fitted curve in the direction sought with a large enough effect; an effect the other way counts as inactive or inconclusive)
Summary of the method: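 HepG2 cells grown on collagen I take up LipidTOX Red while exposed to compound for 24 h; after fixation they are imaged at 20x and pit metrics are extracted.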

[18] = target: Estrogen receptor (Homo sapiens) (UniProt P03372); experiment: qHTS assay to identify small molecule antagonists of the estrogen receptor alpha (ER-alpha) signaling pathway using the BG1 cell line in the presence of 0.1 nM 17-beta-estradiol (AID 1259244); further: nearly all actives have a fitted effect of over 50% in size; further: potency means the concentration at half of the fitted maximal effect
Chain of Estrogen receptor (Homo sapiens) (P03372 whole entry, looked up): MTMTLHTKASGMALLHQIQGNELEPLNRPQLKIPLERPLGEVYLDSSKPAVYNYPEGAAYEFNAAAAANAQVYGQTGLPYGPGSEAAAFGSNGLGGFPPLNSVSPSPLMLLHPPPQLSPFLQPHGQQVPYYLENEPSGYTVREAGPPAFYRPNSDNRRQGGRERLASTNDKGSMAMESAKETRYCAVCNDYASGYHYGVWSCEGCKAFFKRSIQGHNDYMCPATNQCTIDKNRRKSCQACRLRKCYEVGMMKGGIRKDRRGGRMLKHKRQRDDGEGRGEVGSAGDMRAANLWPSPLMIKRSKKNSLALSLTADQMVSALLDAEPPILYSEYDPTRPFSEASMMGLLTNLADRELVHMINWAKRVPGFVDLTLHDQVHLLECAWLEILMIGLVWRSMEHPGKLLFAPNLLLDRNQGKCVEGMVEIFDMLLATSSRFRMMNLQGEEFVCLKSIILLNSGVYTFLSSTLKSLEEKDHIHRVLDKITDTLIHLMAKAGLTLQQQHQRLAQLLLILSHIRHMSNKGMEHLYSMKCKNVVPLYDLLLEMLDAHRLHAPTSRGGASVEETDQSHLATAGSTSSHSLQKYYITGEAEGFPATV
Summary of the method: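 Estradiol at 0.1 nM (final) stimulates the endogenous ER-alpha of VM7Luc4E2 cells carrying an ERE-driven luciferase; compounds are co-incubated 22 h at 37C and luciferase output quantified by luminescence.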

[19] = A CellTox Green Cytotoxicity Assay to monitor cytotoxicity in HEK293 cells - 8 hour (AID 1224884); further: nearly all actives have a fitted effect of over 35% in size
Summary of the method: as §1

Measured: Potency

O=[N+]([O-])c1cc([N+](=O)[O-])c2ccc(S(=O)(=O)O)cc2c1O
active: [9] 27.1 µM | [11] 13.6 µM | [12] 8.58 µM
inactive: [1] | [2] | [3] | [4] | [5] | [6] | [7] | [8] | [10]

Clc1ccc2n[nH]nc2c1
inactive: [1] | [2] | [3] | [4] | [5] | [6] | [7] | [8] | [9] | [13] | [14] | [10] | [11] | [12] | [15]

CC(C)n1nc(-c2cc3cc(O)ccc3[nH]2)c2c(N)ncnc21
active: [3] 23.9 µM | [11] 0.841 µM | [12] 0.944 µM
inactive: [1] | [2] | [4] | [16] | [7] | [8] | [17] | [14] | [10] | [15]

O=C1C=CC(=O)N1c1ccc(Cc2ccc(N3C(=O)C=CC3=O)cc2)cc1
active: [1] 19.5 µM | [3] 9.77 µM | [4] 12.3 µM | [5] 13.8 µM | [6] 21.9 µM | [16] 49 µM | [8] 17.4 µM | [11] 7.7 µM | [12] 21.7 µM
inactive: [2] | [7] | [9] | [10] | [15]

CCCCCCCCCCCCCCCS(=O)(=O)Oc1ccccc1
inactive: [1] | [2] | [3] | [4] | [16] | [7] | [8] | [9] | [13] | [18] | [10] | [11] | [12] | [15]

CCCN(CCC)c1c([N+](=O)[O-])cc(C(F)(F)F)c(N)c1[N+](=O)[O-]
active: [1] 54.8 µM | [3] 54.8 µM | [4] 48.9 µM | [5] 19.4 µM | [6] 9.75 µM | [9] 60.9 µM | [18] 54.3 µM | [10] 60.9 µM | [11] 48.4 µM | [12] 60.9 µM
inactive: [2] | [7] | [14] | [15]

CCc1cc(Cc2cc(CC)c(N)c(CC)c2)cc(CC)c1N
active: [5] 27.5 µM | [6] 27.5 µM | [18] 54.5 µM
inactive: [1] | [2] | [4] | [16] | [7] | [8] | [9] | [13] | [14] | [10] | [11] | [12] | [15]

N=C1N=C(N)c2ccccc21
inactive: [1] | [2] | [19] | [6] | [16] | [7] | [8] | [9] | [14] | [10]
